Source: PubChem BioAssay (Tox21)
Inconclusive results are not listed. Unmarked numbers belong to inactive results. Activity calls are given as the source filed them. Calls come from the whole dose curve; as a rule, active = well fitted activation curve with a large enough effect in the repeat runs; inconclusive = weak or mixed curves; inactive = no such curve, though single readings can be large or run the other way.

molecular target: Nuclear receptor subfamily 1 group I member 2 (Homo sapiens) (UniProt O75469); assay: CYP3A4 induction through human pregnane X receptor (PXR) by small molecules, qHTS assay (AID 1346984); conditions: DPX-2 HepG2 PXR, CYP3A4-luciferin luminescence, 24 h; series mostly up to 46.1 µM; activation: at the top concentration; note: nearly all actives have a fitted effect of over 40% in size
Description: National Center for Advancing Translational Sciences [NCATS]
NIH Chemical Genomics Center [NCGC]
U.S. Environmental Protection Agency [EPA]
National Institutes of Environmental Health Sciences [NIEHS]
National Toxicology Program [NTP]
The Pregnane X receptor (PXR), a ligand activated nuclear receptor plays a critical role in the regulation of genes involved in drug metabolism and transporters. Activation of PXR is responsible for unwanted adverse drug reactions. PXR binds xenobiotics and when compounds interact with PXR enhances the expression of CYP3A genes. Identifying the compounds with the potential for PXR activation and CYP3A4 induction can be of importance in improving the efficacy of drugs with less toxicity and avoiding drug-drug interactions.
DPX-2 (Puracyp, Inc.) cell lines, used for screening against human PXR activation has HepG2 cells co-transfected with a PXR response element and a luciferase construct containing CYP3A4 promoter. Increase in luciferase activity can be used to identify the compounds that cause the induction of CYP3A4.
DPX-2 cells were dispensed at 2,000 cells per well in 5uL of assay medium into white, solid-bottom 1536-well plates using a Multidrop Combi dispenser (Thermo Scientific). The assay plates were incubated at 37C for 5hr before transferring 23nL of test compounds dissolved in DMSO and positive control via Pintool station (Wako). The assay plates were incubated at 37C for 24hr. After 24hr compound treatment, 1uL of 3uM (final concentration) P450 substrate (P450-Glo CYP3A4 screening system with Luciferin-IPA, Promega) was added by a Flying Reagent Dispenser (FRD, Aurora Discovery). The assay plates were incubated for 3hr at 37C. Then 5ul One-Glo assay reagent (Promega) was added to each plate by an FRD and following 30 min incubation at room temperature, luciferase activity was quantified on a ViewLux plate reader (Perkin Elmer).
% is set by controls: 0 for no effect and ±100 for the full control effect; potency is the fitted concentration of half-maximal effect.

SMILES | Potency | activation
CC1=C(C)C(=O)C(C(CCCCCC(=O)O)c2ccccc2)=C(C)C1=O (configuration not stated) | 10 µM (active) | –
CCCCCCCCCCCCCCCCN | – | -5.44%
Cc1ccc(S(=O)(=O)NC(=O)NC2CCCC2)cc1 | – | -6.53%
CC1=CC(=C(c2ccc(N)cc2)c2ccc(N)cc2)C=CC1=N | – | -21.5%
CCN(CCCCOC(=O)c1ccc(OC)c(OC)c1)C(C)Cc1ccc(OC)cc1 (configuration not stated) | – | 3.33% [at 20.6 µM]
COc1ccc(CN(CCN(C)C)c2ncccn2)cc1 | – | 1.35%
C/C=C1\[C@H]2C=C(C)C[C@]1(N)c1ccc(=O)[nH]c1C2 | – | 19.7%
Cc1c(Nc2ncccc2C(=O)O)cccc1C(F)(F)F | – | -1.51% [at 20.6 µM]
Nc1ccc(C(=O)Oc2ccccc2)c(O)c1 | – | -1.46%
CC(COc1ccccc1)NC(C)C(O)c1ccc(O)cc1 (configuration not stated) | – | -7.61% [at 20.6 µM]
Cc1cccc(C)c1NC(=O)CN1CCCC1 | – | -7.72%
CC(C)C[C@H](NC(=O)[C@H](Cc1ccccc1)NC(=O)c1cnccn1)B(O)O | inactive | –
Clc1cccc(C(c2ccc3nc[nH]c3c2)n2ccnc2)c1 (configuration not stated) | – | -17.2%
CC(C)(Cc1c[nH]c2ccccc12)NCC(O)COc1ccccc1C#N (configuration not stated) | 12.6 µM (active) | –
CC(=O)OCC(=O)[C@@]1(O)CC[C@H]2[C@@H]3CCC4=CC(=O)C=C[C@]4(C)[C@@]3(F)[C@@H](O)C[C@@]21C | 0.631 µM (active) | –
C[C@]12CCC(=O)C=C1[C@@H]1C[C@@H]1[C@H]1[C@@H]3[C@@H]4C[C@@H]4[C@@]4(CCC(=O)O4)[C@@]3(C)CC[C@@H]12 | 11.2 µM (active) | –
O=C1c2ccccc2C(=O)c2c1ccc(O)c2O | 14.1 µM (active) | –
C[C@@H](O)[C@H]1C(=O)N2C(C(=O)O)=C(S[C@@H]3CN[C@H](CNS(N)(=O)=O)C3)[C@H](C)[C@H]12 | – | -5.52%
CC[C@H](NC(C)C)[C@H](O)c1ccc(O)c2[nH]c(=O)ccc12 | – | -12.7%
CCCCCCCCCCCCSCCOCCO | – | -15%
CCOC(C)OCC | – | -4.89%
C/C(=C(\CCO)SS/C(CCO)=C(\C)N(C=O)Cc1cnc(C)nc1N)N(C=O)Cc1cnc(C)nc1N | – | 2.02%
NC(=O)c1cc[n+](CC2=C(C(=O)[O-])N3C(=O)[C@@H](NC(=O)Cc4cccs4)[C@H]3SC2)cc1 | – | -1.46% [at 20.6 µM]
COc1cc(C)c(Cc2cnc(N)nc2N)cc1OC | – | -3.17%
COc1ccc(C(=O)c2ccc(C)cc2)c(O)c1 | – | -9.52%
O=C(OC1C[C@H]2CC[C@@H](C1)[N+]21CCCC1)C(O)(c1ccccc1)c1ccccc1 (some centres not stated) | – | -0.293%
CC(C)(C)NCC(O)COc1ccc(NC(=O)NC2CCCCC2)cc1 (configuration not stated) | – | 7.82%
